About 2,000 (36%) of roughly 5,500 compounds were called active. Not shown: some 18% with an inconclusive outcome. No stated cut-off is given here; in the data, active means normalized growth mostly below about 0.91 (no sharp cut-off); inconclusive means no clear call, values can overlap the other calls; inactive means mostly above about 0.92. Some of the results follow.
Assay: chemical genetic growth profiling, strain panel (AID 1159580);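 further: tested at 20 µM; growth read once vehicle control cultures reached saturation at 30 °C; 1 = growth at the plate median or of vehicle wells; lower values mean less growth of the strain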
Conditions: S. cerevisiae deletion strains, growth OD

Measured: normalized growth

O=C(O)c1cc(=O)c2ccccc2o1
inactive: locus YAL021C, strain ccr4, active compounds read low 1.01 | locus YAL026C, strain drs2, active compounds read low 0.984 | locus YAL030W, strain snc1, active compounds read low 0.971 | locus YBL061C, strain skt5, active compounds read low 0.974 | locus YBR009C, strain hhf1, active compounds read low 0.989 | locus YBR023C, strain chs3, active compounds read low 0.982 | locus YBR171W, strain sec66, active compounds read low 0.965 | locus YBR231C, strain swc5, active compounds read low 0.982 | locus YBR279W, strain paf1, active compounds read low 0.981 | locus YCL011C, strain gbp2, active compounds read low 0.988 | locus YCL016C, strain dcc1, active compounds read low 0.995 | locus YCL061C, strain MRC1, active compounds read low 0.979 | locus YCL069W, strain vba3, active compounds read low 0.99 | locus YCR088W, strain abp1, active compounds read low 0.973 | locus YDL005C, strain med2, active compounds read low 0.967 | locus YDL040C, strain nat1, active compounds read low 0.98 | locus YDR001C, strain nth1, active compounds read low 0.972 | locus YDR069C, strain doa4, active compounds read low 0.966 | locus YDR137W, strain rgp1, active compounds read low 0.971 | locus YDR159W, strain sac3, active compounds read low 1 | locus YDR195W, strain ref2 0.916 | locus YDR297W, strain sur2, active compounds read low 0.983 | locus YDR334W, strain swr1, active compounds read low 0.976 | locus YDR335W, strain msn5, active compounds read low 0.986 | locus YDR392W, strain spt3, active compounds read low 1.02 | locus YEL003W, strain gim4, active compounds read low 0.983 | locus YEL037C, strain rad23, active compounds read low 0.973 | locus YEL061C, strain CIN8 (second series), active compounds read low 0.97 | locus YER015W, strain faa2, active compounds read low 0.99 | locus YER016W, strain bim1, active compounds read low 0.984 | locus YER111C, strain swi4, active compounds read low 0.972 | locus YER155C, strain BEM2 (second series), active compounds read low 0.936 | locus YFR010W, strain ubp6, active compounds read low 0.976 | locus YGL167C, strain pmr1, active compounds read low 0.973 | locus YGL173C, strain kem1, active compounds read low 0.975 | locus YGL227W, strain vid30, active compounds read low 0.968 | locus YGL240W, strain doc1, active compounds read low 0.96 | locus YGL253W, strain hxk2, active compounds read low 0.992 | locus YHR013C, strain ard1, active compounds read low 0.978 | locus YHR027C, strain rpn1, active compounds read low 0.977 | locus YHR030C, strain SLT2, active compounds read low 1.03 | locus YHR079C, strain IRE1, active compounds read low 1.02 | locus YHR142W, strain chs7, active compounds read low 0.983 | locus YJL092W, strain hpr5, active compounds read low 0.98 | locus YJL095W, strain BCK1 (second series), active compounds read low 0.97 | locus YJL095W, strain BCK1, active compounds read low 1.03 | locus YJL115W, strain asf1, active compounds read low 0.979 | locus YJL129C, strain trk1, active compounds read low 0.95 | locus YJL154C, strain vps35, active compounds read low 0.952 | locus YJL164C, strain tpk1, active compounds read low 0.98 | locus YJL166W, strain qcr8, active compounds read low 0.97 | locus YJR066W, strain TOR1, active compounds read low 0.956 | locus YKL160W, strain elf1, active compounds read low 0.987 | locus YKR026C, strain gcn3, active compounds read low 0.971 | locus YKR091W, strain srl3, active compounds read low 0.972 | locus YLL001W, strain dnm1, active compounds read low 0.957 | locus YLL026W, active compounds read low 0.969 | locus YLL041C, strain sdh2, active compounds read low 0.972 | locus YLR027C, strain aat2, active compounds read low 0.979 | locus YLR113W, strain HOG1, active compounds read low 1.05 | locus YLR221C, strain rsa3, active compounds read low 1 | locus YLR258W, strain gsy2, active compounds read low 0.985 | locus YLR262C, strain YPT6 (second series), active compounds read low 0.986 | locus YLR320W, strain mms22, active compounds read low 0.991 | locus YLR342W, strain FKS1, active compounds read low 0.983 | locus YLR357W, strain rsc2, active compounds read low 0.975 | locus YLR370C, strain arc18, active compounds read low 0.974 | locus YLR384C, strain iki3, active compounds read low 0.976 | locus YML120C, strain ndi1, active compounds read low 0.958 | locus YMR058W, strain fet3, active compounds read low 0.984 | locus YMR125W, strain sto1, active compounds read low 0.95 | locus YMR129W, active compounds read low 0.981 | locus YMR205C, strain PFK2, active compounds read low 0.969 | locus YMR231W, strain pep5, active compounds read low 0.949 | locus YNL071W, strain lat1, active compounds read low 0.988 | locus YNL183C, strain NPR1, active compounds read low 0.949 | locus YNL209W, strain ssb2, active compounds read low 1.03 | locus YNL248C, strain rpa49, active compounds read low 0.968 | locus YNL322C, strain KRE1 (second series), active compounds read low 0.953 | locus YNR049C, strain mso1, active compounds read low 0.982 | locus YOR001W, strain rrp6, active compounds read low 0.983 | locus YOR070C, strain gyp1, active compounds read low 0.985 | locus YOR080W, strain dia2, active compounds read low 0.971 | locus YOR083W, strain WHI5, active compounds read low 0.982 | locus YOR106W, strain vam3, active compounds read low 0.972 | locus YOR231W, strain MKK1, active compounds read low 1.07 | locus YOR265W, strain rbl2, active compounds read low 0.976 | locus YOR270C, strain vph1, active compounds read low 0.962 | locus YOR290C, strain snf2, active compounds read low 1 | locus YPL051W, strain arl3, active compounds read low 0.983 | locus YPL078C, strain atp4, active compounds read low 0.975 | locus YPL106C, strain sse1, active compounds read low 0.988 | locus YPL240C, strain hsp82, active compounds read low 0.994 | locus YPL256C, strain CLN2, active compounds read low 1.03
